Rows were chosen to be rich in hits. Some 11% of all compounds tested hit in one or more screens of this group.
HEK293 tox = HEK 293 cell cytotoxicity; Potency, µM (titrated, usually from 115 µM), inactives show top-dose activity change, negative = cytotoxicity, most hits filed as inhibitors; 94,000 compounds, 6.6% hits; HEK 293 viability, ATP luminescence (CellTiter-Glo), 48-72 h; AID 1345083; active = well fitted curve in the direction sought with a large enough effect; inconclusive = small, poorly fitted or top-dose-only effect, or another doubt; inactive = no such curve, though single readings can be large; an effect the other way counts as inactive or inconclusive; note: % is set by controls: 0 for no effect and ±100 for the full control effect; nearly all actives have a fitted effect of over 60% in size
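Viability of HEK 293 cells, plated at 250 cells/well, was judged by cellular ATP after compound treatment for 48 or 72 hr. Luminescence was imaged 10 min after CellTiter-Glo addition at room temperature.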
Luciferase inh = inhibitors of firefly (Photinus pyralis) luciferase | P08659 | purified P. pyralis luciferase, luminescence, biochemical | Potency, µM (doses to about 115 µM), most hits filed as inhibitors | 76,000 compounds, 2.5% hits; active = well fitted curve in the direction sought with a large enough effect; inconclusive = small, poorly fitted or top-dose-only effect, or another doubt; inactive = no such curve, though single readings can be large; an effect the other way counts as inactive or inconclusive; note: % is set by controls: 0 for no effect and ±100 for the full control effect; nearly all actives have a fitted effect of over 65% in size
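Luminescence read by CCD imager after adding enzyme (10nM final) to wells holding compound, titrated in qHTS. Substrates 10uM each D-luciferin and ATP; buffer 50mM Tris acetate pH 7.5, 10mM Mg acetate, Tween-20, BSA.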
NIH3T3 tox = kills NIH 3T3 cells; NIH 3T3 viability, CellTiter-Glo ATP luminescence, 48-72 h; Potency, µM (series often up to 96.7 µM), for the others: at the top dose activity change, negative = cytotoxicity, most hits filed as inhibitors; 94,000 compounds, 4.3% hits; active = well fitted curve in the direction sought with a large enough effect; inconclusive = small, poorly fitted or top-dose-only effect, or another doubt; inactive = no such curve, though single readings can be large; an effect the other way counts as inactive or inconclusive; note: % is set by controls: 0 for no effect and ±100 for the full control effect; nearly all actives have a fitted effect of over 55% in size
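Viability of NIH 3T3 cells after 48 or 72 hr compound treatment at 37 °C was assessed by CellTiter-Glo, with luminescence imaged following a 10 min room-temperature step.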
hNpr1 antagonist = antagonists of human natriuretic peptide receptor Npr1; HEK293 hNpr1 GloSensor cGMP, ANP-stimulated luminescence; 76,000 compounds, 1.6% hits; Potency, µM (series often up to 46.3 µM), without a hit: at the highest dose activity change, negative = inhibition, actives largely listed as inhibitors; P16066; note: % is set by controls: 0 for no effect and ±100 for the full control effect; nearly all actives have a fitted effect of over 60% in size
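HEK293 cells stably expressing human Npr1 and cGMP GloSensor pGS-40F, loaded 2 h with 2% GloSensor reagent, given compound 30 min at room temperature. Luminescence read before and 20 min after 0.1 nM hNppA.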
NPR1 antag cnf = confirmation of human Npr1 natriuretic peptide receptor antagonists; AID 1347044; Potency, µM (top dose mostly 57.6 µM), without a hit: top-dose activity change, negative = inhibition, usual class: inhibitors; 1,400 compounds, 76% hits; shares compounds with hNpr1 antagonist; HEK293 hNpr1 cGMP GloSensor luminescence, ANP-stimulated; note: nearly all actives have a fitted effect of over 70% in size
NPR2 antag = hNpr2 antagonism, selectivity versus Npr1; shares compounds with hNpr1 antagonist; HEK293 hNpr2 GloSensor cGMP luminescence, CNP-stimulated; Potency, µM (series often up to 57.6 µM), for the others: at the top dose activity change, negative = inhibition, hits mostly inhibitors; 1,400 compounds, 67% hits; AID 1347046; note: nearly all actives have a fitted effect of over 70% in size
FLuc inh counter = FLuc enzyme inhibition, Npr1 counter-screen. shares compounds with hNpr1 antagonist. purified FLuc enzyme, luminescence, Km substrate. Potency, µM (doses to about 57.6 µM), without a hit: at the highest dose activity change, negative = inhibition, actives largely listed as inhibitors. 1,400 compounds, 0.7% hits. AID 1347047; active = well fitted curve in the direction sought with a large enough effect; inconclusive = small, poorly fitted or top-dose-only effect, or another doubt; inactive = no such curve, though single readings can be large; an effect the other way counts as inactive or inconclusive; note: 0% is about no effect
GloSensor cGMP = counter-screen for Npr1 antagonists: GloSensor control cell line | shares compounds with hNpr1 antagonist | HEK293 GloSensor cGMP, SNP-stimulated, luminescence | Potency, µM (titrated, usually from 57.6 µM), for the others: at the highest dose activity change, negative = inhibition, actives largely listed as inhibitors | 1,400 compounds, 69% hits; note: % is set by controls: 0 for no effect and ±100 for the full control effect; nearly all actives have a fitted effect of over 70% in size
Starred values were filed as active, the others as inactive; i = inactive; ? = inconclusive; . = not tested or not shown; [ ] = another dose, or the depositor's remark. Unless noted, calls come from the whole dose curve. Potency is the fitted concentration of half-maximal effect.

SMILES | HEK293 tox | Luciferase inh | NIH3T3 tox | hNpr1 antagonist | NPR1 antag cnf | NPR2 antag | FLuc inh counter | GloSensor cGMP
O=C(NCCc1ccncc1)C1CN(C(=O)c2ccccc2)CC12CCOCC2 (stereo not drawn) | -1% | i | -6% | 1% | . | . | . | .
COCCN1CCCC2(CCN(c3nc(C)nc4sccc34)C2)C1=O (stereo not drawn) | -34% | i | ? | ? | 24µM* | ? | -1% | 24µM*
Cc1cc(C)cc(C(=O)N2CCC(c3n[nH]c(=O)n3-c3ccccc3)CC2)c1 | -22% | i | -42% | -6% | . | . | . | .
O=C(NCCc1ccccn1)c1ccc(Cn2ccn3nc4c(c3c2=O)CCCC4)cc1 | ? | i | -19% | -4% | . | . | . | .
O=[S+]([O-])(Nc1ccccc1)c1ccc2c(c1)OCCN(Cc1cccnc1)C2 | ? | i | ? | 22µM* | 40µM* | ? | 6%[86.2 µM] | 40µM*
COc1ccc2oc(CNC(=O)c3cc(CC(C)C)nn3C)nc2c1 | ? | i | -31% | 13µM* | 17µM* | 17µM* | 4% | 15µM*
O=C1NC2(CCN(C(=O)c3ccccn3)CC2)COc2ccccc21 | -15%[172 µM] | i | 3%[138 µM] | ? | ? | 25µM* | -14%[86.2 µM] | 12%[86.2 µM]
CC1Oc2ccc(NC(=O)c3ccccc3Cl)cc2CN(Cc2ccccc2F)C1=O (stereo not drawn) | ? | i | ? | -11% | . | . | . | .
COc1ccc(C)cc1NC(=O)Cn1c(N(C)Cc2ccccc2)nc(C)cc1=O | ? | i | -32% | 13µM* | 24µM* | 24µM* | 0% | 31µM*
Cc1ccc2c(c1)nc1n2[C@@H](CNC(=O)NC(C)C)COC1 | -2%[172 µM] | i | -1%[138 µM] | 1%[70.6 µM] | . | . | . | .
COc1ccc(C)cc1NC(=O)NCC1CCCN(C(C)C)C1 (stereo not drawn) | -11% | i | -1% | 3% | . | . | . | .
C#CCNC(=O)C1CCN(C(=O)c2ccc(-c3cncnc3)cc2)CC1 | -15% | . | -13% | . | . | . | . | .
O=C(N[C@H]1CO[C@H]2[C@@H]1OC[C@@H]2n1nnnc1Oc1ccc2c(c1)OCO2)c1ccc(C(F)(F)F)cc1 | ? | i | ? | 7.9µM* | 6.9µM* | 8.6µM* | -3% | 5.4µM*
Cc1ccn(CC(=O)N[C@@H]2CN(c3ccncn3)C[C@H]2CN(C)C)n1 | i | i | 2% | 5% | . | . | . | .
N#Cc1ccc(CN2CCC3(C2)C(=O)Nc2ccccc23)cc1 (stereo not drawn) | ? | . | -25% | . | . | . | . | .
CCCCc1cc(C[C@@H]2C[C@H](NC(=O)C3CC3)C2(C)C)no1 | ? | ? | -27%[138 µM] | -7%[70.6 µM] | . | . | . | .
CCc1cc(=O)n(CC(=O)Nc2ccc(OC)c(OC)c2)c(-c2cccc(F)c2)n1 | ? | i | -15% | -25% | . | . | . | .
Cc1ccc(C2Cn3nnc(C(=O)N4CCN(C(=O)c5ccccc5F)CC4)c3CO2)cc1 (stereo not drawn) | ? | i | -21% | ? | . | . | . | .
Oc1cccc(-c2cc3c(cn2)NCCN(Cc2ccccc2)C3)c1 | ? | i | ? | 3%[70.6 µM] | . | . | . | .
O=C(Cc1c[nH]c2ncc(-c3ccccc3Oc3ccccc3)cc12)NCc1cccnc1 | ? | i | ? | 28µM* | 22µM* | 22µM* | -10%[86.2 µM] | 20µM*
COc1ccc(CC(=O)N2CCC(Cc3nc(-c4ccccc4)no3)CC2)cc1Cl | ? | i | 35µM* | 13µM* | 24µM* | 27µM* | 2% | 24µM*
Cc1nc(CN(C)C(=O)c2cc(Cn3c(C)nc4ccccc43)on2)cs1 | ? | i | ? | 10µM* | 19µM* | 17µM* | 1% | 14µM*
Cc1ccc(C2Cn3nnc(-c4noc(-c5ccoc5)n4)c3CO2)cc1 (stereo not drawn) | 14% | i | i | ? | ? | ? | 0% | -3%
COc1ccc(C2Cn3nnc(-c4nc(C5CC5)no4)c3CO2)cc1 (stereo not drawn) | -11% | i | -34% | ? | ? | -22% | 2% | -17%
CNC(=O)N1CCC(C2CCN(C(=O)c3ocnc3C)C2)CC1 (stereo not drawn) | i | i | i | 7% | . | . | . | .
SMILES | HEK293 tox | Luciferase inh | NIH3T3 tox | hNpr1 antagonist | NPR1 antag cnf | NPR2 antag | FLuc inh counter | GloSensor cGMP
CN(Cc1cccc(F)c1)C1CN(C(=O)OC(C)(C)C)C1 | -7%[172 µM] | . | -12%[138 µM] | . | . | . | . | .
OC1CC(c2cc(NCCCn3ccc4ccccc43)ncn2)C1 (stereo not drawn) | ? | i | ? | 11µM* | 19µM* | 19µM* | 0% | 12µM*
CCOC(=O)C1=CN(CC(=O)N(C)c2cccc(C)c2)S(=O)(=O)N=C1C | -7% | i | -6% | 2% | . | . | . | .
CCNC(=O)N1CCC(Cc2ccc(C(=O)NCCc3c[nH]c4ccccc34)cc2)CC1 | 25µM* | i | 18µM* | 14µM* | 24µM* | 24µM* | -12% | 27µM*
O=C(c1ccc(C(F)(F)F)cc1)N1CCC2(CNc3ccccc3[S+](=O)([O-])N2)C1 (stereo not drawn) | ? | i | ? | ? | 22µM* | ? | -2% | 17µM*
O=C1CC(c2ccccc2)N(C(=O)C2CC2)CCCN(C(=O)Nc2ccccc2F)CCN1 (stereo not drawn) | -8% | i | -16% | -5% | . | . | . | .
CCOc1ccccc1C(=O)N1CCc2[nH]nc(C(=O)NCCCc3ccccc3)c2C1 | 22µM* | i | ? | ? | 24µM* | ? | 4% | 19µM*
C[S+](=O)([O-])CCn1ncc2cc(OCC3CCN(c4ncc(F)cn4)CC3)ccc21 | . | . | . | . | 13µM* | ? | 3%[86.2 µM] | 11µM*
O=C(c1ccc(Cl)cc1)N1CC2(CCN(C3COC3)CC2)Cc2ccccc21 | 5% | . | ? | . | . | . | . | .
Cc1ccccc1-c1cc(-c2c(C)noc2C)cc2c1C(=O)N(C)C2 | ? | i | ? | -1%[70.6 µM] | . | . | . | .
